The panel holds about 83,000 compounds, 20% with a hit somewhere; the sample as a whole holds those more often.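 Activity criterion: percent growth below 10, measured after cells in 96-well plates were exposed to a single compound concentration for 48 hours.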 Values without a mark were called inactive. Calls of active or inactive are those of the source.
Assays:
Test in all cases: NCI-60 one-dose screen, 48 h (100 = growth as untreated, 0 = no growth, -100 = all killed)
Conditions in all cases: 10 µM unless noted
[1] = system: HCT-15 colon
[2] = system: HT29 colon
[3] = system: SNB-75 CNS
[4] = system: SNB-19 CNS
[5] = system: U251 CNS
[6] = system: SK-MEL-5 melanoma
[7] = system: UACC-62 melanoma
[8] = system: LOX IMVI melanoma
[9] = system: SK-MEL-28 melanoma
[10] = system: PC-3 prostate

Row | Compound | growth [1] | growth [2] | growth [3] | growth [4] | growth [5] | growth [6] | growth [7] | growth [8] | growth [9] | growth [10]
1 | CSCc1ncc(-c2ccc(C(F)(F)F)cc2)c(NC2CCCCCC2)n1 | 64.9% [25 µM] | 64.9% [25 µM] | 71.6% [25 µM] | 73.1% [25 µM] | 68.5% [25 µM] | 78.6% [25 µM] | 70.2% [25 µM] | 82.7% [25 µM] | 95.6% [25 µM] | 
2 | CC(=O)N1CCN(CCNC(=O)n2cc(-c3ccncc3)c(-c3ccc(O)c(Cl)c3)n2)CC1 | 118% | 103% | 81.4% | 120% | 110% | 107% | 91.3% | 109% | 85.5% | 
3 | COc1cc(-c2nn(-c3ccc(NC(=O)Nc4ccc(Cl)c(C(F)(F)F)c4)cc3)cc2-c2ccncc2)ccc1Cl | 9.82% (active) | -24.4% (active) | -0.838% (active) | 30.5% | -3.64% (active) | -58.2% (active) | 6.01% (active) |  | 18.2% | 
4 | O=Nc1ccc(O)c2ccccc12 | 23.6% | 1.37% (active) | -64.5% (active) | 57.8% | -14% (active) | -97.4% (active) | 15.8% | -1.33% (active) | 13.3% | 
5 | Cc1ccc(C(C)C)c(OCc2ccc(C(=O)N/N=C/c3cccc(O)c3O)cc2)c1 | 13.4% | 39.6% | 44.7% | 45.6% | 28.3% | 38.6% | 30.8% | -12.3% (active) | 42.8% | 
6 | COc1cc(CNC(=O)CCCC/C=C/C(C)C)ccc1OCc1nnc(Nc2ccccc2F)o1 | 90.1% | 89.9% | 57.8% | 58.6% | 84% | 86.6% | 65.5% | 83.4% | 85.2% | 
7 | Nc1nc2c(c3cnccc13)C(c1cccc(Cl)c1)Cc1cnccc1-2 (configuration not stated) | 7.84% (active) | 4.99% (active) | 21% | 29.2% |  | -16.3% (active) | 26.7% | 8.05% (active) | 56% | 
8 | CCCCCCC(C(=O)OCC)(C(=O)OCC)C1CCCCCC1 | 97.5% | 98.1% | 83.7% | 99.2% |  | 100% | 101% | 101% | 106% | 102%
9 | COc1cc2ncnc(-n3ncc4cc(NC(=O)Nc5ccc(Cl)c(Cl)c5)ccc43)c2cc1OC | -35.7% (active) | -16.7% (active) | -57.7% (active) | 10.4% |  | -82.8% (active) | -68.5% (active) | -77.7% (active) | -70.9% (active) | -57.1% (active)
10 | C[n+]1c2ccccc2c(Nc2ccc(NS(=O)(=O)CCCCN=C(N)N)cc2)c2ccc(N)cc21 | 79.2% | 34% | 37.7% |  | 30% | 34.2% | 50% | 33.5% | 72.7% | 48.3%
11 | COc1cc2ncnc(-n3ncc4cc(NC(=O)Nc5ccc(Cl)c(C)c5)ccc43)c2cc1OC | 103% | 73.6% | 82.7% | 109% |  | 88% | 88.9% | 98% | 80.5% | 65.6%
12 | CCC(C)(CC)c1ccc(O)c(C)c1 | 101% | 104% | 86.2% |  | 97.7% | 104% | 109% | 97% |  | 98.9%
13 | Br/C(=N\Nc1nn[nH]n1)c1ccccc1 | 96.6% | 110% | 80.8% |  | 99.6% | 102% | 101% | 86.3% | 109% | 96.1%
14 | COc1nc(OC)nc(-c2cc(C(=O)c3ccc(Br)cc3)n3cc(C)cc(C)c23)n1 | 90.7% | 74.9% | -32.2% (active) | 28.9% |  | 87.8% | 92.1% | 3.88% (active) |  | 72.5%
15 | COc1cc2c(c3c1c(=O)c1cccc(F)c1n3C)C=CC(C)(C)O2 | 71.8% | 74.6% | 99.1% | 104% |  | 94.2% | 75.6% | 88.8% | 94.4% | 72.3%
16 | CC1(C)NC(=S)NC1=O | 102% | 105% | 89.9% |  | 98.4% | 101% | 108% | 97.5% | 110% | 95.5%
17 | CN1NC(c2ccccc2)NN(C)C1=O | 96.6% | 107% | 77.8% | 97.2% |  | 97.8% | 91.6% | 92.5% | 107% | 88.6%
18 | CCOC(=O)c1c(C)oc2ncnc(Nc3ccc(NC(=O)Nc4ccc(CC)cc4)cc3)c12 | 105% | 103% | 80.6% | 98% |  |  | 108% | 100% |  | 90.8%
19 | COC(=O)c1cc(=O)nc(N/N=C/c2ccccc2O)s1 | 70.4% | 92.9% | 110% | 95.3% |  | 91.6% | 94.8% | 82.3% | 101% | 86.3%
20 | N=C(N)c1ccc(-c2ccc(-c3cc(Cl)cc(Cl)c3)s2)cc1 | -85.9% (active) | -38% (active) | -90.6% (active) | -73.5% (active) |  |  | -80.4% (active) | -78.6% (active) | -86.4% (active) | -81.6% (active)
21 | Cc1ccc(OCCn2ccc(=O)n(CCOc3ccc(Cl)cc3C(=O)c3cc(C)cc(C)c3)c2=O)cc1 | 27.8% | 18.9% | 33.5% | 57.5% |  | 49.2% | 32.7% | 47% | 68.3% | 29.2%
22 | CCOC(=O)c1c(C)oc2ncnc(Nc3ccc(NC(=O)Nc4cccc(Cl)c4)cc3)c12 | 59% | 37.1% | 70.6% | 84.7% |  | 53% | 69.1% | 64.1% | 61.8% | 41.2%
23 | O=c1c(N=Nc2nccs2)c(-c2ccccc2)[nH]n1-c1nc(-c2ccccc2)cs1 | 19.5% | 32.2% | 61% | 24.4% |  | 15.2% | 12.3% | 44.3% | 47.1% | 32.8%
24 | CSc1nc(N)n2nccc2n1 | 108% | 102% | 78.5% | 99.7% |  | 98.8% | 98.6% | 97.4% | 98.5% | 93.5%
25 | CCOC(=O)c1c(C)oc2ncnc(Nc3ccc(C(=O)NCCc4ccccc4)cc3)c12 | 92.3% | 58.9% | 7.02% (active) | 84.1% |  | 85.6% | 95% | 75.2% | 87.9% | 59.2%
26 | O=C1Nc2ccccc2/C1=C/c1cn(CC(O)Cn2cc(/C=C3\C(=O)Nc4ccccc43)c3ccccc32)c2ccccc12 (configuration not stated) | -69.8% (active) | -20.2% (active) | -95.9% (active) | -43% (active) |  | -80.2% (active) | -75.2% (active) | -84.5% (active) | -85% (active) | -86.3% (active)
27 | N=C(N)c1ccc(-c2ccc(-c3ccc(Cl)cc3)s2)s1 | -84.8% (active) | -33.3% (active) | -96.4% (active) | -81.8% (active) |  | 2.66% (active) | -31.2% (active) | -89.4% (active) | -87.8% (active) | 
28 | COc1nc(OC)nc(-c2cc(-c3cc(OC)c(OC)c(OC)c3)no2)n1 | 103% | 100% | 97.2% | 96.9% |  | 88.2% | 97.6% | 104% | 115% | 86.3%
29 | CCCCCSc1ccc2nc(NC(=O)OCC)sc2c1 | 25.2% | 13.2% | 0.686% (active) | 37.4% |  | 5.59% (active) | 29.2% | 38.4% | 61.9% | 21.3%
30 | N=C(N)c1ccc(-c2ccc(-c3ccc(F)cc3)s2)cc1 | -92.8% (active) | -64.1% (active) | -99.2% (active) | -86.5% (active) |  | -99% (active) | -91.8% (active) | -95.1% (active) | -85.9% (active) | -94% (active)

Source: PubChem BioAssay (NCI)
